Compound activity deposited in PubChem BioAssay by National Center for Advancing Translational Sciences (NCATS).
NS1 function inh: influenza NS1 inhibition; AID 2326; 270,000 compounds, 0.4% hits; Potency, µM (top dose mostly 46.1 µM), for inactives: at the top dose activity, positive = more growth; calls by dose curve; also: actives are rising curves; nearly all actives have a fitted effect of over 50% in size
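S. cerevisiae expressing influenza A NS1, grown in glucose, washed, then diluted 1:100 into pH 6.0 -URA galactose medium with 23 nl compound. Growth recovery read as OD600; NS1-free strain serves as control.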
AMA1 RON2 block: inhibitors of Plasmodium falciparum AMA1-RON2 interaction; AlphaScreen AMA1-biotinylated RON2 peptide binding; Potency, µM (series often up to 58.2 µM), for the others: at the highest dose activity change, negative = inhibition, actives largely listed as inhibitors; 360,000 compounds, 0.2% hits;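 also: 0% = vehicle wells and -100% = peptide control; nearly all actives have a fitted effect of over 45% in size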
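AMA1 (3D7) with his tag at 25 nM final met compounds first, then biotinylated RON2 peptide at 25 nM; detection used donor plus acceptor beads, 10 µg/mL apiece, read by AlphaScreen after 30 min at room temperature.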
Sm TGR inh: inhibitors of Schistosoma mansoni thioredoxin glutathione reductase; AID 485364; purified TGR, DTNB reduction, TNB absorbance 405 nm; 360,000 compounds, 3% hits; Potency, µM (doses to about 114 µM), for inactives: at the top dose activity change, negative = inhibition, usual class: inhibitors; also: % is scaled to controls: 0 for no effect and ±100 for the full control effect; nearly all actives have a fitted effect of over 60% in size
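Kinetic colorimetric format: TGR-catalysed, NADPH-driven DTNB reduction monitored via TNB absorbance. Enzyme dispensed at 20 nM; compound exposure 15 min at room temperature before reaction start.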
Pf growth 48h: inhibits P. falciparum growth in the first generation, 48 h. P. falciparum luciferase growth in erythrocytes, 48 h. Potency, µM (doses to about 28.7 µM), inactives show top-dose activity change, negative = inhibition, hits mostly inhibitors. 310,000 compounds, 5.9% hits; also: % is scaled to controls: 0 for no effect and ±100 for the full control effect
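Erythrocytes infected with P. falciparum carrying an integrated firefly luciferase reporter (2% hematocrit, 0.1% parasitemia final) were exposed to compounds in RPMI 1640 with 0.5% Albumax at 37 C, 5% CO2. Growth inhibition was scored as reduced luminescence.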
Pf growth 96h: inhibits malaria parasite growth, 96 h; P. falciparum luciferase reporter growth, 96 h; Potency, µM (series often up to 28.7 µM), for inactives: top-dose activity change, negative = inhibition, most hits filed as inhibitors; 320,000 compounds, 6.9% hits; also: % is scaled to controls: 0 for no effect and ±100 for the full control effect
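Infected RBCs, 2% Hct / 0.05% parasitemia final; luciferase-reporter P. falciparum; cpd 96 h, 37 C, 5% CO2; luciferase detection reagent; luminescence.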
* = called active by the depositor; i = inactive; ? = inconclusive; nt = no result shown; [ ] = another dose, or the depositor's remark. Hits are enriched below; roughly 11% of the tested compounds scored in any of these assays. Unless noted, calls follow the shape of the dose curve; as a rule, active = well fitted curve in the direction sought with a large enough effect; inconclusive = small, poorly fitted or top-dose-only effect, or another doubt; inactive = no such curve, though single readings can be large; an effect the other way counts as inactive or inconclusive. Potency is read from the fitted curve at half-maximal effect.

SMILES	NS1 function inh	AMA1 RON2 block	Sm TGR inh	Pf growth 48h	Pf growth 96h
Oc1cccc(NC(=S)Nc2ccccc2)c1	3%	10%	16µM*	54%	128%
CCOc1ccc(S(=O)(=O)N2CCCCC2)cc1NC(=O)C1CSC2(C)CCC(=O)N12 (stereo unspecified)	nt	-22%	0%	1µM*	?
Fc1ccc(C[n+]2c(-c3ccccc3)cc(-c3ccccc3)cc2-c2ccccc2)cc1	nt	7%	-4%	0.93µM*	0.37µM*
CCn1cc(C(=O)NCCc2ccccc2)c(=O)c2cc(F)c(N3CCN(C)CC3)cc21	3%	-7%	-18%	10µM*	?
COc1ccccc1-n1c(SC(C)C(=O)NCC2CCCO2)nc2cc(Cl)ccc2c1=O (stereo unspecified)	nt	6%	5%	13µM*	?
CCc1ccc(NC(=O)Cn2c(=O)n(Cc3ccco3)c(=O)c3cccnc32)cc1	nt	nt	-15%	nt	nt
Cn1c(=O)c2c(nc(SCC(=O)NCc3ccc4c(c3)OCO4)n2Cc2ccc(F)cc2)n(C)c1=O	11%	15%	-5%	13µM*	10µM*
O=C(Cn1c(C(F)(F)F)nc2ccccc21)OCC(=O)c1c[nH]c2ccccc12	7%	0%	-15%	12µM*	4.1µM*
O=C(Nc1cccc(F)c1)c1cc(S(=O)(=O)N2CCOCC2)ccc1N1CCCC1	nt	0%	0%	?	?
COc1ccc(Nc2cc(C)c3ccc(O)cc3n2)cc1	-7%	-3%	8%	0.37µM*	?
CSc1ccc(Cn2c(C)c(C(=O)NCc3ccco3)sc2=O)cc1	nt	-2%	nt	nt	nt
CCOc1ccc2nc(SCC(=O)Nc3cccc(S(=O)(=O)NC4=NCCCCC4)c3)[nH]c2c1	nt	23%	1%	12µM*	?
CC(C(=O)Nc1ccc(C(=O)O)c(O)c1)N1C(=O)/C(=C\c2ccco2)SC1=S (stereo unspecified)	?	-13%	7.1µM*	2%	-19%
Cc1ccc(S(=O)(=O)n2nc(-c3ccccc3)nc2NCc2ccc(Cl)cc2)cc1	nt	nt	10%	nt	nt
CCOC(=O)c1cc2c(=O)n3ccccc3nc2n(CC2CCCO2)c1=NC(=O)c1cccc(C)c1 (stereo unspecified)	nt	nt	0%	nt	nt
Cn1c(=O)c2c(nc(SCC(=O)NCc3ccc4c(c3)OCO4)n2Cc2ccccc2)n(C)c1=O	4%	-6%	5%	4%	-13%
Cc1c(C(=O)NCc2cccc(C(F)(F)F)c2)sc(=O)n1Cc1ccccc1F	nt	-10%	nt	nt	nt
CCN(CC)CCC(c1ccc(OC)cc1)c1c(O)cc(OC)cc1OC (stereo unspecified)	1%	-2%	-29%	1.3µM*	1.3µM*
COc1ccc(-n2c(O)c(C=NCc3ccc4c(c3)OCO4)c(=O)[nH]c2=O)cc1	-2%	12%	14µM*	-2%	16%
NC(=S)N=Nc1c(O)[nH]c2c(Cl)cc(Cl)cc12	nt	49%	nt	nt	nt
Cc1cc(C)n(CC(O)COc2ccccc2C(=O)Nc2ccccc2)n1 (stereo unspecified)	-4%	?	0%	1.9µM*	?
COc1ccc(C2=NN(C(=O)CCC(=O)O)C(c3ccccc3OC)C2)cc1 (stereo unspecified)	14%	4%	-1%	?	?
COc1ccc(/C=N/NC(=O)c2ccc(CN3C(=O)c4cccc5cccc3c45)cc2)cc1O	nt	36%	1%	?	-4%
c1ccc(NC(c2ccccc2)c2ccncc2)cc1 (stereo unspecified)	-5%	9%	?	9.3µM*	80%
Cc1ccc(NC2CCCN(C(=O)c3cc(C(C)C)nn3C)C2)cc1C (stereo unspecified)	nt	-4%	nt	nt	nt
SMILES	NS1 function inh	AMA1 RON2 block	Sm TGR inh	Pf growth 48h	Pf growth 96h
CC[n+]1ccc(C)c2cc(S(=O)C(F)(F)F)ccc21 (stereo unspecified)	1%	-9%	-1%	3.7µM*	?
O=C(NC(=O)c1csnn1)Nc1ccccc1Cl	-11%	-4%	0%	48%	35%
Cc1ccc(NC(=O)CCC(=O)N/N=C/c2cccs2)cc1	nt	87%	-3%	-10%	?
O=C(NCCC1CCCCN1S(=O)(=O)c1ccccc1)C(=O)NCc1ccccc1F (stereo unspecified)	nt	-9%	-8%	-19%	?
COc1ccc(C2=CC(c3ccc(OC)c(OC)c3)n3nnnc3N2)c(OC)c1 (stereo unspecified)	15%	24%	40µM*	?	?
COc1ccc(-c2noc(C3CCCN(S(=O)(=O)c4ccc(C)c(Cl)c4)C3)n2)cc1OC (stereo unspecified)	-1%	4%	-18%	9%	?
C=Cc1ccc(Cn2c(C(=O)O)c(CNC3CCCCC3)c3ccc(OC)cc32)cc1	nt	nt	-6%	nt	nt
O=C(CN1CCN(c2ccc(F)cc2)CC1)c1cccs1	-1%	-6%	14µM*	0%	1%
COc1ccc2[nH]c(=O)c(CN(C(=O)c3ccco3)C(C)C)cc2c1	-1%	11%	2%	0%	48%
COc1ccc2cc(CN(C(=O)Nc3ccccc3OC)C3CCCC3)c(=O)[nH]c2c1	5%	2%	0%	2.3µM*	17%
COc1ccc(C(NC(C)=O)c2cc(Cl)c3cccnc3c2O)cc1 (stereo unspecified)	-14%	14%	-32%	?	?
CC(C)N1CCC(N2CCN(Cc3ccc(-c4ccccc4Cl)o3)CC2CCO)CC1 (stereo unspecified)	1%	0%	8%	-11%	0%
COc1ccc(C(=S)Nc2ccc(C)cc2)cc1	-3%	-23%	7%	120%	i
O=[N+]([O-])c1ccc(N/N=C2\CC3CC=CC23)c([N+](=O)[O-])c1 (stereo unspecified)	nt	14µM*	?	25%	25%
O=C(N/N=C/c1c(O)ccc2ccccc12)c1cccnc1	-81%	37%	?	?	-6%
